Here are results for 40 molecules from PubChem BioAssay (Tox21).

Records with an inconclusive call do not appear. A call without a number means that no potency is given here. Calls of active or inactive are those of the source. The call rests on the fitted dose curve; in most records, active means well fitted inhibition curve with a large enough effect in the repeat runs; inconclusive means weak or mixed curves; inactive means no such curve, though single readings can be large or run the other way.
Potency means the concentration at half of the fitted maximal effect.

Chain of Cytochrome P450 1A2 (Homo sapiens) (P05177 whole entry, looked up): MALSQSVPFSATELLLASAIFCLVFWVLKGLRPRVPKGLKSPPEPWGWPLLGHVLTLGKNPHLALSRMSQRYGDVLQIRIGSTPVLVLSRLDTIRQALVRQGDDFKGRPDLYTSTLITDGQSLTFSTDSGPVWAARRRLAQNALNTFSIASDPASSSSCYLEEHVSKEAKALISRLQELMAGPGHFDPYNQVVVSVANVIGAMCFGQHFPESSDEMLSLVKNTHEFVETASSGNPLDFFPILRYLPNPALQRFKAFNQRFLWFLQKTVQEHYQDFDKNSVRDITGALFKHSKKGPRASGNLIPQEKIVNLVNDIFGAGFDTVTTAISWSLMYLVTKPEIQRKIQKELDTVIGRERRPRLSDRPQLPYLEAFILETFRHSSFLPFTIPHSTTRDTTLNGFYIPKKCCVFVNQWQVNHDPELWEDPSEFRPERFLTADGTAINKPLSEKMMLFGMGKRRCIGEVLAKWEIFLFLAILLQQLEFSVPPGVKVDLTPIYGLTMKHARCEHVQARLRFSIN

The experiment addresses Cytochrome P450 1A2 (Homo sapiens) (UniProt P05177). Put plainly: Cytochrome P450 Family 1 Subfamily A Member 2 (CYP1A2) small molecule antagonists: luciferase reporter qHTS assay (AID 1671199). Further: nearly all actives have a fitted effect of over 50% in size. Conditions: P450-Glo CYP1A2 enzyme, luciferin luminescence, 1 h; series mostly up to 53 µM. The text has this:
National Center for Advancing Translational Sciences [NCATS]
U.S. Environmental Protection Agency [EPA]
National Institutes of Environmental Health Sciences [NIEHS]
National Toxicology Program [NTP]
U.S. Food and Drug Administration [FDA]
Cytochrome P450 (CYP) enzymes are membrane-bound hemeproteins that play a key role in metabolism of drugs and xenobiotics. Evaluation of the effect of chemicals on CYP isozymes is useful to minimize the adverse drug reactions and toxicities in drug development process. Tox21 chemicals were tested for their effect on CYP enzyme activities by using P450-Glo (TM) screening systems (Promega Corporation, Madison, WI). These systems provide a luminescent method containing proluciferin substrates and are converted to luciferin products by CYP isozymes. The luciferin products formed are detected with a luciferin detection reagent, and the amount of light produced is proportional to CYP activity. P450-Glo (TM) CYP1A2 screening system (Catalog. No. V9770) was used to detect the compounds that interfere in CYP1A2 activity. The positive control compound used for CYP1A2 assay is furafylline (Sigma-Aldrich, St. Louis, MO).
Tox21 Assay Protocol Summary:
Two ul of enzyme-substrate mix was dispensed into medium binding white/solid 1536-well plates (Greiner Bio-One North America Inc., Monroe, NC) using a BioRaptr Flying Reagent Dispenser (FRD, Beckman Coulter, Brea, CA). Compounds dissolved in DMSO and positive control (furafyllline) were transferred to the assay plates at 23 nl using a Pintool station (Wako, San Diego, CA). The assay plates were incubated at room temperature for 10 min. Then 2 ul of NADPH regeneration solution was added to each well of the assay plates using an FRD and incubated at room temperature for 1 h. The reaction was stopped by adding 4 ul of detection reagent using an FRD and after 20 min incubation at room temperature the luminescence signal was measured using a ViewLux plate reader (Perkin Elmer, Shelton, CT). Data were expressed as relative luminescence units.
In general terms: A reporter such as luciferase makes a cellular process visible.
On to `C=C(C)[C@@H]1CCC2=CC(=O)C[C@@H](C)[C@]2(C)C1`, for which the Potency entry was “inactive”.
As for `C[C@H](O)C(=O)Nc1c(I)c(C(=O)NC(CO)CO)c(I)c(C(=O)NC(CO)CO)c1I`, the Potency entry was “inactive”.
The same measure, in the same setting: then `CCCCCOC(=O)Nc1nc(=O)n([C@@H]2O[C@H](C)[C@@H](O)[C@H]2O)cc1F`, with “inactive”.
Same read-out and setting: in the case of `C=C[Si](OC)(OC)OC` it was 34.2 µM (active); in that of `Nc1cc(C(Cl)=C(Cl)Cl)c(S(N)(=O)=O)cc1S(N)(=O)=O`, “inactive”.
`NCC[C@H](O)C(=O)N[C@@H]1C[C@H](N)[C@@H](O[C@H]2O[C@H](CN)[C@@H](O)[C@H](O)[C@H]2O)[C@H](O)[C@H]1O[C@H]1O[C@H](CO)[C@@H](O)[C@H](N)[C@H]1O`: the activity change, negative = inhibition is 12.4% [at 0.435 µM] (inactive).
In the case of `C=C(C)C(=O)OCCC(C)OC(=O)C(=C)C` (stereo not given), the Potency is 31.7 µM (active).
The same measure, in the same setting: in the case of `C[C@H]1O[C@@H](n2cc(F)c(=O)[nH]c2=O)[C@H](O)[C@@H]1O` it was “inactive”.
On the same count and under the same terms, then `CCCCCC[C@@H](CCC)C(=O)O`, with “inactive”; and `O=c1[nH]c2ccccc2c(=O)n1CCCl`, with 5.49 µM (active).
On the same count and under the same terms, then `CCCCCCCCN(C)CCCCCCCC`, with “inactive”; and `CN(C)N=Nc1ccccc1`, with “inactive”; and `CCN(CC)C(=O)c1ccc(O)c(OC)c1`, with “inactive”.
Regarding `CNc1ncnc2nc[nH]c12`, the Potency result was “inactive”.
On the same count and under the same terms, then `CCCCCCCCCCCl`, with 32.2 µM (active); and `Cn1ccc2cc3c(cc21)CCN3C(=O)Nc1cccnc1`, with 0.0791 µM (active); and `C=CCOc1nc(OCC=C)nc(OCC=C)n1`, with 6.33 µM (active).
Still for that read-out and setting: then `CC(C)CCCC(C)NCCC(C)C` (stereo not given), with “inactive”; and `CC(C)[N+](C)(C)CC(O)COc1cccc2ccccc12` (stereo not given), with “inactive”.
Same read-out and setting: in the case of `OC[C@H]1O[C@@H]2O[C@H]3[C@H](O)[C@@H](O)[C@@H](O[C@H]4[C@H](O)[C@@H](O)[C@@H](O[C@H]5[C@H](O)[C@@H](O)[C@@H](O[C@H]6[C@H](O)[C@@H](O)[C@@H](O[C@H]7[C@H](O)[C@@H](O)[C@@H](O[C@H]8[C@H](O)[C@@H](O)[C@@H](O[C@H]9[C@H](O)[C@@H](O)[C@@H](O[C@H]1[C@H](O)[C@H]2O)O[C@@H]9CO)O[C@@H]8CO)O[C@@H]7CO)O[C@@H]6CO)O[C@@H]5CO)O[C@@H]4CO)O[C@@H]3CO` it was “inactive”; in that of `CC1=CC(C)C(C=O)C(C)C1` (stereo not given), “inactive”; in that of `NC(CS)C(=O)O` (stereo not given), 17.4 µM (active).
Take `C#CC(O)C(CC)CCCC` (stereo not given): the Potency entry was “inactive”.
For the molecule `CCCCCCC(=O)OCC`, the Potency entry was “inactive”.
On the same count and under the same terms, then `CCC(C(=O)NC(N)=O)c1ccccc1` (stereo not given), with 28.3 µM (active).
Same read-out and setting: in the case of `Oc1cc(O)c2c(c1)O[C@H](c1ccc(O)c(O)c1)[C@H](O)C2` it was “inactive”; in that of `COCCOC(=O)CC#N`, “inactive”.
As to `COc1cc(C(=O)N2CCOCC2)cc(OC)c1OC`, the Potency result was “inactive”.
Take `CCN(CC)S(=O)(=O)c1ccc(C(=O)O)cc1`: the Potency result was “inactive”.
The same measure, in the same setting: in the case of `COc1nc(C)nc(N)n1` it was “inactive”; in that of `CN(C)C(=O)C(CCN1CCC(O)(c2ccc(Cl)cc2)CC1)(c1ccccc1)c1ccccc1`, “inactive”.
On the same count and under the same terms, then `CCCCOCC(C)OCC(C)O` (stereo not given), with “inactive”; and `C(=C(c1ccccc1)c1ccccc1)c1ccccc1`, with 35.6 µM (active); and `C#CC(C)(O)CC(C)C` (stereo not given), with “inactive”.
The same measure, in the same setting: in the case of `CN(C)CCn1nnnc1SCC1=C(C(=O)O)N2C(=O)[C@@H](NC(=O)Cc3csc(N)n3)[C@H]2SC1` it was “inactive”; in that of `O=C(O)CCNC(=O)c1ccc(N=Nc2ccc(O)c(C(=O)O)c2)cc1`, “inactive”.
With `O=C(O)c1ccccc1S`, the Potency result is “inactive”.
On the same count and under the same terms, then `COCc1ccc(COC)cc1`, with “inactive”; and `Nc1nc(F)nc2c1ncn2[C@@H]1O[C@H](CO)[C@@H](O)[C@@H]1O`, with “inactive”; and `OCc1ccccn1`, with “inactive”.
